A short description of assay [1]: A CellTox Green Cytotoxicity Assay to monitor cytotoxicity in HepG2 cells - 0 hour (AID 1224882). Also: nearly all actives have a fitted effect of over 35% in size. The procedure, abridged: (§1)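 Continuous culture of HepG2 cells with a membrane-impermeant DNA dye; rising fluorescence marks dead cells. Compound exposure lasted up to 40 h at 37 C, with reads every 8 h from 0 h.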
Assay [2] can be described thus: A CellTox Green Cytotoxicity Assay to monitor cytotoxicity in HepG2 cells - 32 hour (AID 1224883). Also: nearly all actives have a fitted effect of over 50% in size. Also: potency is read from the fitted curve at half-maximal effect. In outline:
as §1

The nature of assay [3]: A CellTox Green Cytotoxicity Assay to monitor cytotoxicity in HEK293 cells - 8 hour (AID 1224884). Also: nearly all actives have a fitted effect of over 35% in size. The procedure, abridged:
(§2)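 Each value comes from one timepoint of a single continuous run in which HEK293 cells with CellTox Green were exposed to compound for up to 40 h at 37 C, dye fluorescence rising with cell death.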

A short description of assay [4]: qHTS RealTime-Glo MT Cell Viability Assay in HepG2 cells - 16 hour (AID 1224885). Also: nearly all actives have a fitted effect of over 50% in size. Also: potency is read from the fitted curve at half-maximal effect. In outline:
(§3)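 Tox21 10K library screened in qHTS format on HepG2 cells carrying RealTime-Glo reagents. Compounds were added after a 5 h preincubation, and the luminescent signal from continuous culture was measured repeatedly during 40 h treatment.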
Background: qHTS replaces the single test concentration by a dilution series.

Assay [5] is described as follows: qHTS RealTime-Glo MT Cell Viability Assay in HEK293 cells - 24 hour (AID 1224886). Also: nearly all actives have a fitted effect of over 50% in size. Also: potency is read from the fitted curve at half-maximal effect. The procedure, abridged: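 Luminescence generated by NanoLuc from substrate produced by living HEK293 cells served as the viability signal. Each value reflects the reading at its stated time point during continuous 40 h compound exposure at 37 C.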
Assay [6] in a line: qHTS RealTime-Glo MT Cell Viability Assay in HEK293 cells - 8 hour (AID 1224887). Also: nearly all actives have a fitted effect of over 50% in size. Also: potency is read from the fitted curve at half-maximal effect. The procedure, abridged: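 qHTS format; HEK293 cells with NanoLuc/prosubstrate reagent, 37 C/5% CO2 for 5 h pre-dosing; compounds 23 nL in DMSO; luminescence at each time point reflects viable cells.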
A short description of assay [7]: A CellTox Green Cytotoxicity Assay to monitor cytotoxicity in HEK293 cells - 16 hour (AID 1224888). Also: nearly all actives have a fitted effect of over 35% in size. In outline: as §2
Assay [8] in a line: qHTS RealTime-Glo MT Cell Viability Assay in HepG2 cells - 0 hour (AID 1224889). Also: nearly all actives have a fitted effect of over 50% in size. In outline: as §3
The nature of assay [9]: A CellTox Green Cytotoxicity Assay to monitor cytotoxicity in HepG2 cells - 8 hour (AID 1224890). Also: nearly all actives have a fitted effect of over 45% in size. Also: potency is read from the fitted curve at half-maximal effect. The procedure, abridged:
as §1

A short description of assay [10]: qHTS assay to identify small molecule antagonists of the estrogen receptor alpha (ER-alpha) signaling pathway using the BG1 cell line in the presence of 0.1 nM 17-beta-estradiol - cell viability counter screen (AID 1259241). Also: nearly all actives have a fitted effect of over 40% in size. The procedure, abridged:
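Cells were plated and left 24 hr, compounds in DMSO were pinned in, 17beta-estradiol was added to 0.1 nM final, and after 22 hr CellTiter-Fluor reagent was added for 30 min before fluorescence was read.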

Assay [11] is described as follows: qHTS assay to identify small molecule antagonists of the androgen receptor (AR) signaling pathway using the MDA cell line in the presence of 0.5 nM R1881 - cell viability counter screen (AID 1259242). Also: nearly all actives have a fitted effect of over 45% in size. Also: potency is read from the fitted curve at half-maximal effect. In outline:
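Fluorescence from CellTiter-Fluor, which reports protease activity of live cells, was read 30 min after reagent addition to MDA-kb2 cells that had been incubated 16 hr with compound and 0.5 nM R1881.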

Assay [12] has as its target Androgen receptor (Homo sapiens) (UniProt P10275). In words: qHTS assay to identify small molecule antagonists of the androgen receptor (AR) signaling pathway using the MDA cell line in the presence of 0.5 nM R1881 (AID 1259243). Also: nearly all actives have a fitted effect of over 50% in size. Also: potency is read from the fitted curve at half-maximal effect. In outline: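 Inhibition of R1881 (0.5 nM final) induced reporter signal was measured in human MDA-kb2 cells; note the MMTV promoter also responds to GR. Exposure lasted 16 hr at 37C.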

Assay [13] concerns the target Estrogen receptor (Homo sapiens) (UniProt P03372). In words: qHTS assay to identify small molecule antagonists of the estrogen receptor alpha (ER-alpha) signaling pathway using the BG1 cell line in the presence of 0.1 nM 17-beta-estradiol (AID 1259244). Also: nearly all actives have a fitted effect of over 50% in size. Also: potency is read from the fitted curve at half-maximal effect. In outline: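 Quantitative high-throughput screen in VM7Luc4E2 cells: compound plus 0.1 nM E2 (final), 22 h, 37C, 5% CO2; ONE-Glo added, 30 min room temperature, luminescence measured.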

Assay [14] can be described thus: qHTS assay to identify small molecule phospholipidosis (PLD) inducers (AID 1259344; active = well fitted curve in the direction sought with a large enough effect; an effect the other way counts as inactive or inconclusive). The procedure, abridged: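 Fluorescent phospholipid staining (LipidTOX Red) measured by automated microscopy in fixed HepG2 cells after 24 h treatment; nuclei counterstained with Hoechst 33342; amiodarone as reference inducer.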
A short description of assay [15]: qHTS assay to identify small molecule HDAC inhibitors (AID 1259364). Also: nearly all actives have a fitted effect of over 45% in size. Also: potency is read from the fitted curve at half-maximal effect. In outline: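 Endogenous HDAC class I/II activity was measured in wild-type HCT-116 cells by HDAC-Glo luminescence after 2 h compound treatment.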
The nature of assay [16]: qHTS assay to identify small molecule HDAC inhibitors - cell viability counter screen (AID 1259365). In outline:
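Counter screen in wild-type HCT-116 cells: compounds dissolved in DMSO are pin-transferred onto overnight-plated cells and left 2hr at 37C. ATP-based CellTiter-Glo luminescence then measures viable cells.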

Assay [17] in a line: qHTS assay to identify small molecule agonists of the sonic hedgehog signaling (Shh) pathway - cell viability counter screen (AID 1259366). Also: nearly all actives have a fitted effect of over 50% in size. Also: potency is read from the fitted curve at half-maximal effect. The procedure, abridged:
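Cells are plated at 2,000 per well and left 4hr at 37C, 5% CO2 before compound addition. After 23hr of treatment, CellTiter-Fluor reagent is added for 1hr at 37C and fluorescence is measured.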

Assay [18] can be described thus: qHTS assay to identify small molecule antagonists of the sonic hedgehog signaling (Shh) pathway - cell viability counter screen (AID 1259367). Also: nearly all actives have a fitted effect of over 55% in size. Also: potency is read from the fitted curve at half-maximal effect. In outline:
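Using CellTiter-Fluor, viability of Gli1-Luc reporter 3T3 cells is read by fluorescence in the wells used for the Shh luciferase assay. Treatment lasts 23 hr with conditioned medium, then reagent 1 hr at 37C.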

Assay [19] in a line: qHTS assay to identify small molecule agonists of the sonic hedgehog signaling (Shh) pathway (AID 1259368; calls by dose curve;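 also: NIH/3T3-derived 3T3Gli1-Luc cells carrying a stable Gli1-driven firefly luciferase reporter; series mostly up to about 92 µM; nearly all actives have a fitted effect of over 15% in size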). The procedure, abridged: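 Luminescent signal was taken as a measure of Gli1-controlled luciferase expression in stably transfected NIH/3T3-derived cells that had been treated for 24 hr with compounds delivered in DMSO.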
The nature of assay [20]: qHTS assay to identify small molecule antagonists of the sonic hedgehog signaling (Shh) pathway (AID 1259369; calls by dose curve; also: nearly all actives have a fitted effect of over 45% in size; also: potency is read from the fitted curve at half-maximal effect). In outline:
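Screening used 3T3Gli1-Luc cells at 2,000 per well, compounds delivered in DMSO, and conditioned medium as agonist stimulus; plates incubated 24hr at 37 C and 5% CO2 before a 30min luciferase step.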

Several values for one entry are separate records, joined by “and”; a condition that tells them apart may be missing. Identical values can stand only once. Results filed as inconclusive are left out. The source holds several records for some structures; these can differ, active in one and inactive in another. Activity calls are given as the source filed them. Unless noted, calls follow the shape of the dose curve; as a rule, active = well fitted curve in the direction sought with a large enough effect in the repeat runs; inconclusive = weak or mixed curves; inactive = no such curve, though single readings can be large; an effect the other way counts as inactive or inconclusive.

Sequence of Androgen receptor (Homo sapiens) (P10275 whole entry, looked up): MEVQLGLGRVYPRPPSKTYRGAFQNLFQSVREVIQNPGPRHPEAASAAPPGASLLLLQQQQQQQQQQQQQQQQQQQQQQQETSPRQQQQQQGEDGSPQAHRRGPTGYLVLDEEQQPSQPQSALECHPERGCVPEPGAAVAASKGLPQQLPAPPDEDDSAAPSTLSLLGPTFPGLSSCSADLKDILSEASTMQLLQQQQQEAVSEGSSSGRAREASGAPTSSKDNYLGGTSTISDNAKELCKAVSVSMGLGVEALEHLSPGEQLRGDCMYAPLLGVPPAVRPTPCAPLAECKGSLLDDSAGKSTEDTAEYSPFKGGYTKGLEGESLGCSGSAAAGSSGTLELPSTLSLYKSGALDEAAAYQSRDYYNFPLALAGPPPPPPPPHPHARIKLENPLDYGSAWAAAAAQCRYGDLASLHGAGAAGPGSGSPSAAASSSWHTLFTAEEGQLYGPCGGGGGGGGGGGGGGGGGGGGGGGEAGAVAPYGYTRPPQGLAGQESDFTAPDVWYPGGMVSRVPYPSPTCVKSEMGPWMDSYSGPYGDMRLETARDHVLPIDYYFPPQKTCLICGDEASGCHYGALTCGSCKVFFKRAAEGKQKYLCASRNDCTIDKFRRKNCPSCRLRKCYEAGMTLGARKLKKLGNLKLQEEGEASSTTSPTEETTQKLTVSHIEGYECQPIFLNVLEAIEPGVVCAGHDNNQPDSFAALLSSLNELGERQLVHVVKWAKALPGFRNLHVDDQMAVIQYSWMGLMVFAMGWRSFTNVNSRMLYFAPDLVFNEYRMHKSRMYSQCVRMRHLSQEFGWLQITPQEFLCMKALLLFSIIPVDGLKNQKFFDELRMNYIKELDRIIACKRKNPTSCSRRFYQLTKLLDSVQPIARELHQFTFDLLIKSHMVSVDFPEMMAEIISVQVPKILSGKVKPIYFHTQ
Sequence of Estrogen receptor (Homo sapiens) (P03372 whole entry, looked up): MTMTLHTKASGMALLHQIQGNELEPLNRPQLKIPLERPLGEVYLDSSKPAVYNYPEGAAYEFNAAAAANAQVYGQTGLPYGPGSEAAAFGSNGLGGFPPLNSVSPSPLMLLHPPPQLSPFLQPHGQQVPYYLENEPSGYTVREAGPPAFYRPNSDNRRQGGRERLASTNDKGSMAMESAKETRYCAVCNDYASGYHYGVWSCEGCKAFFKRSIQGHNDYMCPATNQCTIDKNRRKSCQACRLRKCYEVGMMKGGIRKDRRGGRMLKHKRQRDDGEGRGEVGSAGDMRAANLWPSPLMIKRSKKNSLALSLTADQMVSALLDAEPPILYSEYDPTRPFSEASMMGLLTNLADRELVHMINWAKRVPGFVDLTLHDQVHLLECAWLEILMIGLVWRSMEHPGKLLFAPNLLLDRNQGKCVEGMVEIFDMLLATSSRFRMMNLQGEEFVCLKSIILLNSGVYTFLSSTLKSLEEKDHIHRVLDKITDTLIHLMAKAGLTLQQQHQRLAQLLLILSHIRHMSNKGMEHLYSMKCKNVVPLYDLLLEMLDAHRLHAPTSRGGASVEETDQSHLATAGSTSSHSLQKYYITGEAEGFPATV

For `Cc1ccc(-c2cc(C(F)(F)F)nn2-c2ccc(S(N)(=O)=O)cc2)cc1`, the Potency entry in assay [1], in assay [3], in [7], in assay [8], in assay [10] and in assay [11] was “inactive” throughout. The Potency entry in [13], in assay [14], in [15], in assay [16] and in [19] was “inactive” in each case. The Potency is 48.8 µM (active) and 49 µM (active) in assay [2]; 48.8 µM (active) and 43.6 µM (active) and inactive in [4]; 38.7 µM (active) and 30.9 µM (active) in [5]; 43.5 µM (active) and 30.9 µM (active) and inactive in assay [6]; 54.9 µM (active) in assay [9]; 54.3 µM (active) and 68.6 µM (active) in assay [12]. The Potency in assay [17] is 60.9 µM (active) and 61.1 µM (active) and inactive; in [18], 54.3 µM (active) and 61.1 µM (active) and inactive; in [20], 21.6 µM (active) and 13.7 µM (active) and inactive.

Consider `CCCCOCCOC(=O)c1ccccc1C(=O)OCCOCCCC`, for which the Potency entry in assay [1], in assay [2], in assay [3], in assay [4], in [5] and in assay [6] was “inactive” each time. Further, the Potency entry in assay [7], in assay [8], in assay [9], in [10], in assay [11] and in [17] was “inactive” in each case. Also, the Potency entry in assay [19] is “inactive”. The Potency in assay [13] is 47.5 µM (active) and inactive; in assay [18], 53.3 µM (active) and inactive; in assay [20], 26.7 µM (active).

Take `c1ccc2cc3c(ccc4ccccc43)cc2c1`: the Potency result in assay [1], in [2], in assay [3], in [4], in assay [5] and in assay [6] was “inactive” in each case. Moreover, the Potency result in [7], in assay [8], in assay [9], in assay [10], in [11] and in assay [13] was “inactive” each time. Moreover, the Potency entry in assay [16], in [17], in assay [18] and in assay [20] was “inactive” each time. The Potency in [15] is 30.7 µM (active) and 27.3 µM (active).

With `CCn1cc(C(=O)O)c(=O)c2cc(F)c(N3CCNC(C)C3)c(F)c21` (stereo unspecified), the Potency entry in [1], in assay [2], in assay [3], in [4], in assay [5] and in [6] was “inactive” in each case. Besides, the Potency result in [7], in assay [8], in assay [9], in [10], in assay [11] and in [13] was “inactive” each time. In addition, the Potency entry in assay [14], in assay [15], in assay [17], in assay [18], in [19] and in assay [20] was “inactive” each time.

`CC(=O)CC(C)=O`: the Potency entry in assay [1], in assay [2], in assay [3], in assay [4], in assay [5] and in assay [6] was “inactive” in each case. Also, the Potency entry in assay [7], in assay [8], in [9], in assay [10], in assay [11] and in assay [13] was “inactive” throughout. The Potency entry in [15], in [16], in assay [17], in assay [18], in [19] and in [20] was “inactive” each time.

In the case of `CC(=O)Nc1ccc(C(=O)CCl)cc1`, the Potency result in [1], in assay [3], in [4], in assay [6], in [7] and in [8] was “inactive” in each case. In addition, the Potency result in assay [9], in [10], in [15], in [16] and in assay [18] was “inactive” in each case. The Potency entry in assay [2] is “inactive and 19.5 µM (active)”; in [5], “inactive and 19.5 µM (active)”; in assay [11] it was “inactive and 54.5 µM (active)”; in assay [12] it was “inactive and 54.5 µM (active)”; in [17], 21.7 µM (active); in [20], “inactive and 30.6 µM (active)”.

These data come from PubChem BioAssay (Tox21).
